# In PubChem BioAssay (NCATS):
# Several values for one entry are separate records, joined by “and”; a condition that tells them apart may be missing. Identical values can stand only once. Values without a mark were called inactive. Inconclusive results are not listed. A call without a number means that no potency is given here. Activity calls are given as the source filed them. Unless noted, the call rests on the fitted dose curve.
# Assays:
# [1] = target: Estrogen receptor (Homo sapiens) (UniProt P03372); assay: qHTS assay for small molecule agonists of estrogen receptor alpha signaling (AID 588514); further: nearly all actives have a fitted effect of over 70% in size; further: potency means the concentration at half of the fitted maximal effect
# Chain of Estrogen receptor (Homo sapiens) (P03372 whole entry, looked up): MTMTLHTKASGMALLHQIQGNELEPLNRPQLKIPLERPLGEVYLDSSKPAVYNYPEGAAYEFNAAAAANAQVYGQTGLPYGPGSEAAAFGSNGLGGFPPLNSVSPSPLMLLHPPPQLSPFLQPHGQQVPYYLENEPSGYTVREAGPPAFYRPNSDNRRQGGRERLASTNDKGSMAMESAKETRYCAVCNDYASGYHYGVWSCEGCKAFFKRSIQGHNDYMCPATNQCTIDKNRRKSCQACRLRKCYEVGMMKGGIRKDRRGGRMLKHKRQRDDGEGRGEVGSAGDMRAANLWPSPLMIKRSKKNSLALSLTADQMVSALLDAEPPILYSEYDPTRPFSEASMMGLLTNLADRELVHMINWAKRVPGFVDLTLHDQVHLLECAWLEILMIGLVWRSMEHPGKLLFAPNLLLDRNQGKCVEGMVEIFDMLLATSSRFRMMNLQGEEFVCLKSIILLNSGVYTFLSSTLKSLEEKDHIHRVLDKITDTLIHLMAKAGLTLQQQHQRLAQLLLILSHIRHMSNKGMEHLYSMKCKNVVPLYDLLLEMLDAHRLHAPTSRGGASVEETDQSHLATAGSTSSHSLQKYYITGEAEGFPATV
# Outline: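 ER-alpha-UAS-bla GripTite HEK293 cells, 5000/well in 2% charcoal/dextran-stripped FBS medium, treated with compound titrations 18 h at 37 C. CCF4 beta-lactamase read by fluorescence after 2 h RT; normalised to 20 nM 17-beta-estradiol (100%) and DMSO (0%), Hill fit for EC50 and efficacy.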
# [2] = qHTS assay to identify small molecules that stimulate interleukin-8 (IL-8) secretion (AID 651758; active means well fitted activation curve with a large enough effect in the signal ratio; the % refers to the signal ratio)
# Outline: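 THP-1, 2000 cells/well; cpd 16 h, 37 C; add cryptate + XL665 anti-IL-8 Abs; RT 1-3 h; TR-FRET read.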
# [3] = target: Bile acid receptor (Homo sapiens) (UniProt Q96RI1); assay: qHTS assay for small molecule antagonists of farnesoid X receptor signaling (AID 588526)
# Chain of Bile acid receptor (Homo sapiens) (Q96RI1 whole entry, looked up): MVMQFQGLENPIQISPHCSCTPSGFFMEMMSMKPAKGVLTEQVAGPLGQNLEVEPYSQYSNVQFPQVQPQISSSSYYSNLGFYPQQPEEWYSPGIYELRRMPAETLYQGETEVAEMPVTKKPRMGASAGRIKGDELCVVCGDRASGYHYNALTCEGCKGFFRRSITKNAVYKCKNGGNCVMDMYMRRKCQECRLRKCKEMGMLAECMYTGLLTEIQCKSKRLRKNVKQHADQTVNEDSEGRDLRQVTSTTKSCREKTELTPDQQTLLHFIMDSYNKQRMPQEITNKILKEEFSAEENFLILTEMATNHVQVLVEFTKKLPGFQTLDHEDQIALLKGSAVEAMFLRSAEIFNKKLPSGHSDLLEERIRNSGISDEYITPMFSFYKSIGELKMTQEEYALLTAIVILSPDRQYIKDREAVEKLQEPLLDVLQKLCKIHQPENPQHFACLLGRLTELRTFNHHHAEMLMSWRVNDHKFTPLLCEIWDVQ
# Outline: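 Concentration-response titrations were fitted to the Hill equation for half-maximal inhibition and maximal response, with data normalised to 50 uM chenodeoxycholic acid and DMSO control wells. Cells: FXR-UAS-bla HEK293T, dialyzed FBS.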
# [4] = target: Cytochrome P450 3A4 (Homo sapiens) (UniProt P08684); assay: qHTS Assay for Activators of Cytochrome P450 3A4 (AID 885; active means well fitted curve in the direction sought with a large enough effect; an effect the other way counts as inactive or inconclusive; further: nearly all actives have a fitted effect of over 65% in size)
# Chain of Cytochrome P450 3A4 (Homo sapiens) (P08684 whole entry, looked up): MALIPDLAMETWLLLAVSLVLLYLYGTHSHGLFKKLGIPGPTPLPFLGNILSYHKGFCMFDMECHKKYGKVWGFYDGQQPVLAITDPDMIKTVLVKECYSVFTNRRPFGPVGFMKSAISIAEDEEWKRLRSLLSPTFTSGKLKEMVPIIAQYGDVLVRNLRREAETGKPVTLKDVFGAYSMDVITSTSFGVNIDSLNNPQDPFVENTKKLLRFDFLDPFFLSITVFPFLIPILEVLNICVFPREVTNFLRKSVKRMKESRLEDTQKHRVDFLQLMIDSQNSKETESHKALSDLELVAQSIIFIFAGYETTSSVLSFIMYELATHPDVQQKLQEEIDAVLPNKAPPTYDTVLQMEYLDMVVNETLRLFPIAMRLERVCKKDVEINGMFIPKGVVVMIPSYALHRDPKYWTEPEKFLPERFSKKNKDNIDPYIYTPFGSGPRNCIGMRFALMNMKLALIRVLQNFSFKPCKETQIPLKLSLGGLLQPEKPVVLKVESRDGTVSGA
# Outline: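 Signal was normalized against complete inhibition by 57 uM ketoconazole. The reaction used 20nM CYP3A4 with 25uM Luciferin-PPXE, 10-min compound preincubation and a 60-min NADPH-supported step at RT.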
# [5] = target: Androgen receptor (Homo sapiens) (UniProt P10275); assay: qHTS assay for small molecule agonists of androgen receptor signaling (AID 588515; active means well fitted curve in the direction sought with a large enough effect in the signal ratio, with a control signal flat; the % refers to the signal ratio); settings: AR-UAS-bla HEK293, beta-lactamase ratio, agonist 16 h; hits give high values
# Chain of Androgen receptor (Homo sapiens) (P10275 whole entry, looked up): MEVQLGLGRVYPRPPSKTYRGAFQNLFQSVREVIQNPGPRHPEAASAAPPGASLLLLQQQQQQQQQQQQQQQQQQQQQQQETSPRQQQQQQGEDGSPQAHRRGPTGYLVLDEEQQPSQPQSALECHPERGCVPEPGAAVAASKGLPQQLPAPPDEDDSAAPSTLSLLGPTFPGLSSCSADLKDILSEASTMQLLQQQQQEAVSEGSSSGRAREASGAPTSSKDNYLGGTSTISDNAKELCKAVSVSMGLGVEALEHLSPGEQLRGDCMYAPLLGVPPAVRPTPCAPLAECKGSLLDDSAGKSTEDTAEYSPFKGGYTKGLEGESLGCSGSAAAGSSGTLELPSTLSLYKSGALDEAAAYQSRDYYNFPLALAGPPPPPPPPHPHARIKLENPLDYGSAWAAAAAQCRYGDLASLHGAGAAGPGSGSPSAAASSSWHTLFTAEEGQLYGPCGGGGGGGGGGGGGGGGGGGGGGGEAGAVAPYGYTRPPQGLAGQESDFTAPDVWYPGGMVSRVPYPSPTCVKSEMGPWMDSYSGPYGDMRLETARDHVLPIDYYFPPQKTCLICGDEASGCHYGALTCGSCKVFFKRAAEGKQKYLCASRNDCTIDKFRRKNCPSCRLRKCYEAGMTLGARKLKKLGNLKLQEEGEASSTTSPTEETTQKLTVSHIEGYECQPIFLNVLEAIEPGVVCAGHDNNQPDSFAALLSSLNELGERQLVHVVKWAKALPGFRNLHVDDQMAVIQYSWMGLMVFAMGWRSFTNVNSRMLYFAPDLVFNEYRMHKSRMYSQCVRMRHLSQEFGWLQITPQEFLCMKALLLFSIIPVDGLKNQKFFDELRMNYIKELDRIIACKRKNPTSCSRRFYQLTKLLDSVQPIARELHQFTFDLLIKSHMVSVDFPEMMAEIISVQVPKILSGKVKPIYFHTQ
# Outline: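 EC50 and efficacy came from Hill fits of titrations (up to 92 uM) normalized to 30 nM R1881 as 100% and DMSO as 0%. Compound exposure was 16 h at 37 C on AR-UAS-bla HEK293 cells, with a 405/460/530 nm CCF4 fluorescence read.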
# [6] = target: Androgen receptor (Homo sapiens) (UniProt P10275); assay: qHTS assay for small molecule antagonists of androgen receptor signaling (AID 588516; active means well fitted curve in the direction sought with a large enough effect in the signal ratio, with a control signal flat, not every such curve was filed as active; the % refers to the signal ratio)
# Outline: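 HEK293 AR-UAS-bla cells, 10% dialyzed FBS medium; cpd titration + R1881 10 nM final, 16 h 37 C; CCF4 2 h RT; FRET ratio; IC50/efficacy via Hill fit.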
# [7] = Confirmation and Secondary Assay for Modulators of Hemoglobin Beta Chain Splicing at IVS2 654 locus (AID 910; active means well fitted curve in the direction sought with a large enough effect; an effect the other way counts as inactive or inconclusive;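 further: per-well total GFP intensity by laser scanning cytometry after 2-day treatment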)
# Outline: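 HeLa cells stably carrying EGFP interrupted by mutant beta-globin IVS2-654 intron (CMV-driven) were treated with compound for 2 days at 37C; corrected splicing was scored as total peak GFP intensity per well (488 nm excitation, 500-520 nm emission).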
# [8] = Confirmation and Secondary Assay for Modulators of Hemoglobin Beta Chain Splicing at IVS2 705 locus (AID 930; active means well fitted curve in the direction sought with a large enough effect; an effect the other way counts as inactive or inconclusive;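 further: HeLa cells stably expressing the EGFP-705 splicing reporter; GFP fluorescence per well restored by corrected splicing of the IVS2-705 intron in EGFP; series mostly up to about 46 µM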)
# Outline: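 Per-well GFP, captured at 1 x 8 µm resolution with 488 nm excitation, served as the read-out for HeLa EGFP-705 cells incubated 2 days with test compound versus DMSO.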
structure (smiles),measurement,setting,value
O=[N+]([O-])c1ccccc1-c1ccccc1,Potency,[1],inactive
C=CC(=O)OCC(C)C,Potency,[2],inactive
Oc1c(Cl)cccc1Cl,Potency,[1],inactive
same,Potency,[2],inactive
C/C=C/CC#N,outcome,[3],inactive
same,Potency,[2],inactive
CCOC(=O)CBr,outcome,[3],inactive
same,Potency,[2],inactive
Cc1ccc(N)c(C)c1,outcome,[3],inactive
C=CC(=O)OC,outcome,[3],inactive
CC(C)[C@]12CC(=O)[C@H](C)[C@H]1C2,outcome,[3],inactive
Nc1ccc2ccccc2c1,Potency,[4],inactive
same,Potency,[1],inactive
same,Potency,[2],inactive
CCCBr,Potency,[1],0.355 µM (active)
same,outcome,[3],inactive
same,Potency,[2],inactive
CC(C)(C)C(O)(CCc1ccc(Cl)cc1)Cn1cncn1 (stereo unspecified),Potency,[4],inactive
O=C(O)C(Cl)(Cl)Br,outcome,[3],inactive
CCCCCC[N+](=O)[O-],activation,[5],8.93%
same,outcome,[3],inactive
Oc1cccc(Cl)c1,Potency,[1],inactive
OCC(Cl)CCl (stereo unspecified),Potency,[1],inactive
same,Potency,[2],inactive
[O-][Cl+2]([O-])O,Potency,[1],inactive
CC(=O)NNc1ccccc1,Potency,[4],inactive
same,activation,[5],7.34%
same,outcome,[6],inactive
same,outcome,[3],inactive
ClCc1ccccc1,Potency,[1],inactive
ClC(Cl)c1ccccc1,Potency,[1],inactive
Cc1ccc(N)cc1Cl,Potency,[4],inactive
same,Potency,[1],inactive
same,Potency,[2],inactive
Clc1ccccc1,Potency,[1],inactive
CC(C)CC(C)N (stereo unspecified),Potency,[2],inactive
CCCCCc1cc(O)cc(O)c1,Potency,[4],inactive
same,outcome,[3],inactive
same,Potency,[2],inactive
Cc1ccc([N+](=O)[O-])cc1,Potency,[1],inactive
same,Potency,[2],inactive
Cc1ccc2c(C)cccc2c1,Potency,[1],inactive
same,Potency,[2],inactive
Nc1ccc(-c2ccccc2)cc1,Potency,[4],inactive
S=c1[nH]c2ccccc2[nH]1,Potency,[4],inactive
same,activation,[5],-0.602%
same,outcome,[6],inactive
same,Potency,[2],inactive
Nc1cccc2ccccc12,Potency,[4],inactive
same,Potency,[1],inactive
same,Potency,[2],inactive
C1CC2OC2CC1C1CO1 (stereo unspecified),outcome,[3],inactive
same,Potency,[2],inactive
FC(Cl)(Cl)Cl,activation,[5],5.32%
same,outcome,[6],inactive
same,outcome,[3],inactive
ClC=CCl,Potency,[1],inactive
CCC/C=N/O,Potency,[1],inactive
same,outcome,[3],inactive
same,Potency,[2],inactive
O=S(=O)(O)F,outcome,[3],inactive
CCC[N+](=O)[O-],outcome,[3],inactive
CN(C)C(=O)Nc1ccc(Cl)cc1,outcome,[3],inactive
same,Potency,[2],inactive
[O-][Cl+]O,Potency,[1],inactive
CCC#N,outcome,[3],inactive
CC(C)C#N,Potency,[2],inactive
Cc1ccc(N)cc1N,Potency,[1],inactive
same,outcome,[3],inactive
C=CCc1cc(OC)c2c(c1)OCO2,Potency,[4],inactive
NNC(N)=S,outcome,[3],inactive
same,Potency,[2],inactive
Cc1cc(-c2ccc(N)c(C)c2)ccc1N,Potency,[4],inactive
same,Potency,[1],22.4 µM (active)
Nn1cnnc1,Potency,[1],inactive
ClP(Cl)(Cl)(Cl)Cl,Potency,[1],inactive
same,outcome,[3],inactive
COC(=O)Nc1cccc(OC(=O)Nc2cccc(C)c2)c1,Potency,[4],inactive
Clc1cccc(Cl)c1,Potency,[2],inactive
CSSC,Potency,[2],inactive
C=CC#N,Potency,[1],inactive
[N-]=[N+]=[N-],Potency,[1],inactive
same,activation,[5],-1.14%
same,outcome,[6],inactive
Cc1ccc(N=C=O)cc1N=C=O,Potency,[4],inactive
C=C(Cl)CCl,Potency,[2],inactive
CC(=O)CCC(C)=O,Potency,[1],inactive
OC[P+](CO)(CO)CO,Potency,[2],inactive
CN(C)c1ccccc1,outcome,[3],inactive
O=[N+]([O-])c1ccccc1O,Potency,[2],inactive
C=CC=O,Potency,[2],inactive
Clc1ccc(C(Cl)(Cl)Cl)c(Cl)c1,Potency,[4],inactive
C=C(C)CCl,activation,[5],8.69%
same,outcome,[6],inactive
same,outcome,[3],inactive
CCC(Cl)[N+](=O)[O-] (stereo unspecified),outcome,[3],inactive
same,Potency,[2],inactive
OCCBr,Potency,[1],inactive
same,outcome,[3],inactive
Nc1cc(Cl)cc(Cl)c1,Potency,[4],inactive
same,outcome,[3],inactive
NC1CCC(CC2CCC(N)CC2)CC1 (stereo unspecified),Potency,[1],inactive
same,outcome,[3],inactive
Oc1cc(Cl)ccc1Cl,Potency,[4],inactive
same,Potency,[2],inactive
O=Cc1ccc2c(c1)OCO2,outcome,[3],inactive
same,Potency,[2],inactive
Cc1ccc(N)c(N)c1,Potency,[4],inactive
CCOP(=S)(OCC)SCCSCC,Potency,[4],inactive
CCOS(C)(=O)=O,outcome,[3],inactive
Cl/C=C\Cl,Potency,[1],inactive
CC(Cl)(Cl)Cl,Potency,[2],inactive
O=C(Cl)OCc1ccccc1,Potency,[1],inactive
same,Potency,[2],inactive
CCCCCCCCCCCOC(=O)c1ccccc1C(=O)OCCCCCCCCCCC,Potency,[1],inactive
Cc1ccccc1[N+](=O)[O-],Potency,[1],inactive
N#CCCCCC#N,outcome,[3],inactive
same,Potency,[2],inactive
COc1cc(-c2ccc(N)c(OC)c2)ccc1N,Potency,[4],inactive
ClCc1ccccn1,Potency,[1],inactive
Cc1cc(Cl)ccc1O,outcome,[3],inactive
same,Potency,[2],inactive
COc1c(C(C)(C)C)cc([N+](=O)[O-])c(C)c1[N+](=O)[O-],Potency,[1],7.08 µM (active)
same,Potency,[2],inactive
Cc1cc(-c2cc(C)c(N)c(C)c2)cc(C)c1N,Potency,[4],inactive
O=[N+]([O-])c1ccc(Cl)c(Cl)c1Cl,Potency,[1],inactive
CC(C)OC(=O)Cc1ccccc1,Potency,[1],inactive
O=C(O)c1cc(Cl)ccc1Cl,outcome,[3],inactive
CCCN(CCC)c1c([N+](=O)[O-])cc(C(F)(F)F)cc1[N+](=O)[O-],Potency,[4],inactive
same,outcome,[7],inactive
same,outcome,[8],inactive
same,Potency,[1],inactive
same,activation,[5],-14.6% and 7.28%
same,outcome,[6],inactive
same,outcome,[3],inactive
Cc1cccc(C)c1N,Potency,[1],inactive
same,outcome,[3],inactive
CN(C)C(=O)Cl,Potency,[1],inactive
same,Potency,[2],inactive
Clc1cccc(Cl)c1Cl,Potency,[2],inactive
Nc1ccc([N+](=O)[O-])cc1[N+](=O)[O-],Potency,[1],inactive
same,activation,[5],-5.64%
same,Potency,[2],inactive
O=[N+]([O-])c1ccc2c3c(cccc13)CC2,Potency,[4],inactive
same,Potency,[1],inactive
same,outcome,[3],inactive
same,Potency,[2],inactive
CCCCOC(C)=O,Potency,[1],inactive
same,outcome,[3],inactive
Nc1ncc([N+](=O)[O-])s1,Potency,[1],inactive
same,outcome,[3],inactive
O=S(=O)(Cl)c1ccccc1,outcome,[3],inactive
C=CCBr,Potency,[1],inactive
same,outcome,[3],inactive
Cc1cccc(N)c1C,outcome,[3],inactive
BrC(Br)Br,outcome,[3],inactive
CCCCOCC1CO1 (stereo unspecified),outcome,[3],inactive
Nc1ccc(Cl)c(Cl)c1,Potency,[4],inactive
same,Potency,[2],inactive
OCCCCO,outcome,[3],inactive
ClC(Cl)C(Cl)Cl,outcome,[3],inactive
